# Measurements taken from PubChem BioAssay (Tox21).
# Results filed as inconclusive are left out. Where a call stands in place of a potency, no number is given. More than one record can exist for a structure, and the calls need not agree. Calls of active or inactive are those of the source. Unless noted, the call rests on the fitted dose curve; in most records, active means well fitted curve in the direction sought with a large enough effect in the repeat runs; inconclusive means weak or mixed curves; inactive means no such curve, though single readings can be large; an effect the other way counts as inactive or inconclusive.
# Columns and labels:
# [1] = qHTS assay for small molecule agonists of the p53 signaling pathway (AID 651631; calls by dose curve; further: nearly all actives have a fitted effect of over 15% in size)
# Procedure, shortened: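 HCT-116 cells carrying a beta-lactamase reporter under p53 response elements were dosed with compound for 16 h at 37 °C. LiveBLAzer B/G FRET substrate was then added for 2 h at room temperature, and fluorescence intensity was read to detect pathway agonism.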
# [2] = qHTS assay for small molecules that induce genotoxicity in human embryonic kidney cells expressing luciferase-tagged ATAD5 (AID 651632); further: nearly all actives have a fitted effect of over 15% in size
# Procedure, shortened: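 A rise in luciferase signal from ATAD5-tagged HEK293T cells marks genetic stress. Cells were exposed to compounds for 16 hr at 37C, 5% CO2, then luciferase was quantified after a 30 min room-temperature incubation with Amplite.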
# [3] = qHTS assay for small molecule agonists of the p53 signaling pathway - cell viability (AID 651633; calls by dose curve;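 further: p53RE-bla HCT reporter cells with a stable beta-lactamase p53 reporter; series mostly up to about 83 µM; nearly all actives have a fitted effect of over 30% in size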)
# Procedure, shortened: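 p53RE-bla cells were treated with compound for 16 hours at 37 C. Cytotoxicity was then measured as CellTiter-Glo luminescence after 30 min at room temperature.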
# [4] = qHTS assay for small molecules that induce genotoxicity in human embryonic kidney cells expressing luciferase-tagged ATAD5 - cell viability (AID 651634; calls by dose curve; further: nearly all actives have a fitted effect of over 25% in size)
# Procedure, shortened: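 Cytotoxicity counter-readout: after 15.5 hr compound treatment at 37C, live-cell protease activity in ATAD5-luciferase HEK293T cells measured by CellTiter-Fluor fluorescence, 30 min development at 37C.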
# [5] = qHTS assay for small molecule disruptors of the mitochondrial membrane potential - cell viability (AID 720634; calls by dose curve;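 further: human HepG2 liver cancer cells; series mostly up to about 83 µM; nearly all actives have a fitted effect of over 20% in size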)
# Procedure, shortened: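 Cytotoxicity was quantified from ATP content by CellTiter-Glo luminescence in the same wells as the MMP dye read-out. HepG2 (2,000 cells/well) were plated overnight and exposed to compounds for 1 hr at 37 C.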
# [6] = qHTS assay for small molecule disruptors of the mitochondrial membrane potential (AID 720635); further: potency means the concentration at half of the fitted maximal effect
# Procedure, shortened: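 HepG2 cells exposed to compound 1 hr at 37C, then Mito-MPS dye 30 min. Ratio read of aggregate (540/590 nm) versus monomer (490/535 nm) fluorescence.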
# [7] = qHTS assay to test for compound auto fluorescence at 590 nm (red) in HepG2 cells (AID 720674)
# Procedure, shortened: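 Seeding: 2,000 HepG2 cells/well, MEM/10% FBS, overnight 37 C. Dosing: compound vs DMSO. Incubation: 1 hr, 37 C, 5% CO2. Read: fluorescence 540 ex/590 em, Rose Bengal sodium as red reference.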
# [8] = qHTS assay to test for compound auto fluorescence at 460 nm (blue) in HEK293 cells (AID 720678)
# Procedure, shortened: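 Blue-channel (Ex/Em 405/460 nm) intensity measured in HEK293 cultures after overnight compound exposure at 37C; signal expressed relative to triamterene. Cells plated 2,000 per well in 10% dialyzed FBS medium and allowed 4-5 hr to attach.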
# [9] = qHTS assay to test for compound auto fluorescence at 590 nm (red) in HEK293 cells (AID 720679)
# Procedure, shortened: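 Red-channel autofluorescence (Ex/Em 540/590 nm; Rose Bengal sodium reference) was measured after overnight 37C, 5% CO2 exposure of attached HEK293 cells, 2,000 per well in medium with 10% dialyzed FBS.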
# [10] = qHTS assay to test for compound auto fluorescence at 535 nm (green) in HEK293 cell free culture (AID 720682)
# Procedure, shortened: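 Green-label autofluorescence (485 nm excitation, 535 nm emission) measured on compound added to cell-free culture medium (DMEM, 10% FBS). Output is expressed relative to fluorescein.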
# [11] = qHTS assay to test for compound auto fluorescence at 590 nm (red) in HEK293 cell free culture (AID 720683)
# Procedure, shortened: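 Cell-free wells of DMEM with 10% FBS received compound, and intrinsic fluorescence was read at excitation/emission 540/590 nm. Values expressed as equivalence to Rose Bengal sodium.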
# [12] = qHTS assay to test for compound auto fluorescence at 590 nm (red) in HepG2 cell free culture (AID 720684)
# Procedure, shortened: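 Rose Bengal sodium served as the reference for red signal. Test compounds were dispensed into serum-containing MEM (10% FBS) without cells, and plates were read at 540/590 nm.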
# [13] = qHTS assay to test for compound auto fluorescence at 460 nm (blue) in HepG2 cell free culture (AID 720685)
# Procedure, shortened: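 Cell-free plates of MEM plus 10% FBS received 23 nL compound or DMSO vehicle; blue-channel (405/460 nm) intensity scored against triamterene as reference fluorophore.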
# [14] = qHTS assay to test for compound auto fluorescence at 535 nm (green) in HepG2 cell free culture (AID 720686)
# [15] = qHTS assay to test for compound auto fluorescence at 460 nm (blue) in HepG2 cells (AID 720687)
# Procedure, shortened: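 HepG2 cells in MEM with 10% FBS, attached overnight at 37 C, were exposed to compound or DMSO for 1 hr at 37 C, 5% CO2. Blue fluorescence was read at 405/460 nm, with triamterene as reference fluorophore.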
# [16] = target: Glucocorticoid receptor (Homo sapiens) (UniProt P04150); experiment: qHTS assay to identify small molecule agonists of the glucocorticoid receptor (GR) signaling pathway (AID 720691; active means well fitted activation curve with a large enough effect in the signal ratio in the repeat runs, not every such curve was filed as active; the % refers to the signal ratio)
# Sequence of Glucocorticoid receptor (Homo sapiens) (P04150 whole entry, looked up): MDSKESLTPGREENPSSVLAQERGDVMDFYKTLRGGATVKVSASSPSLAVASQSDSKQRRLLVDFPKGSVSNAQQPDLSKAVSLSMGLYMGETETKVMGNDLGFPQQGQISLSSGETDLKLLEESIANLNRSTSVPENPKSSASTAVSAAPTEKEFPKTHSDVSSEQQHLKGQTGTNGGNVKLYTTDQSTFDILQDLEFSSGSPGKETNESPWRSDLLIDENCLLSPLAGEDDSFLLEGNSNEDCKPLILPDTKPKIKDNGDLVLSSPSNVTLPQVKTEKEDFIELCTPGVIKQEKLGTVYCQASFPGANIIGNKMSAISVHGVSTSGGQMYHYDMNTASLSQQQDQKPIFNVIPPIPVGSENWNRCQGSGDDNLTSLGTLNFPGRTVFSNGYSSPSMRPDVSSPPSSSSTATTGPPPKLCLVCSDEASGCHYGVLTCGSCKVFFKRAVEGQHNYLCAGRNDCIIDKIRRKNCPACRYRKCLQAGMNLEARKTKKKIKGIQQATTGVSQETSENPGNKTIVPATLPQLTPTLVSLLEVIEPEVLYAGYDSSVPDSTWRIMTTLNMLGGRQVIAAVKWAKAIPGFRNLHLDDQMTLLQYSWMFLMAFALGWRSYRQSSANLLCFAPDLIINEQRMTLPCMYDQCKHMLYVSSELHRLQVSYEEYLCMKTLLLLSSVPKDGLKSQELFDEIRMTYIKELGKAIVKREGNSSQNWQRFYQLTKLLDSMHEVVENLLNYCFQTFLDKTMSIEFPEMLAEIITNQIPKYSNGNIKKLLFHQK
# Procedure, shortened: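 Agonist-mode qHTS in HeLa cells stably expressing a glucocorticoid-response-element beta-lactamase reporter. Fluorescence intensity read with FRET substrate (2 h, room temperature) after 18 h compound treatment at 37 C.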
# [17] = target: Glucocorticoid receptor (Homo sapiens) (UniProt P04150); experiment: qHTS assay to identify small molecule antagonists of the glucocorticoid receptor (GR) signaling pathway (AID 720692; active means well fitted inhibition curve with a large enough effect in the signal ratio in the repeat runs, not every such curve was filed as active; the % refers to the signal ratio)
# Procedure, shortened: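 Inhibition of dexamethasone-driven (5 nM final) beta-lactamase expression was measured in GRE-reporter HeLa cells over 18 h at 37C. Fluorescence was read after 2 h with the B/G FRET substrate at room temperature.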
# [18] = qHTS assay to test for compound auto fluorescence at 535 nm (green) in HEK293 cells (AID 720680)
# [19] = qHTS assay to test for compound auto fluorescence at 460 nm (blue) in HEK293 cell free culture (AID 720681)
# Procedure, shortened: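 Compounds were added to cell-free DMEM with 10% FBS and fluorescence read directly. The blue channel used 405 nm excitation and 460 nm emission, with triamterene as the reference fluorophore.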
# [20] = qHTS assay to test for compound auto fluorescence at 535 nm (green) in HepG2 cells (AID 720675)
Structure (SMILES),Potency [1],Potency [2],Potency [3],Potency [4],Potency [5],Potency [6],outcome [7],outcome [8],outcome [9],outcome [10],outcome [11],outcome [12],outcome [13],outcome [14],outcome [15],outcome [16],Potency [17],outcome [18],outcome [19],outcome [20]
CC(C)CCCCCCOC(=O)c1ccccc1C(=O)OCCCCCCC(C)C,inactive,inactive,inactive,inactive,inactive,inactive,inactive,inactive,inactive,inactive,inactive,inactive,inactive,inactive,inactive,inactive,inactive,–,–,–
FC(F)(F)c1ccc(Cl)cc1,inactive,inactive,inactive,inactive,inactive,inactive,inactive,inactive,inactive,inactive,inactive,inactive,inactive,inactive,inactive,inactive,inactive,–,–,–
Cc1cccc(C)c1N,inactive,inactive,inactive,inactive,inactive,inactive,inactive,inactive,–,–,inactive,inactive,inactive,inactive,inactive,inactive,inactive,inactive,inactive,–
CCOP(=S)(OCC)Oc1ccc([N+](=O)[O-])cc1,inactive,inactive,inactive,inactive,inactive,55.1 µM (active) and inactive,inactive,inactive,–,inactive,inactive,inactive,inactive,inactive,inactive,inactive,inactive,–,–,–
Cl/C=C/Cl,inactive,inactive,inactive,inactive,inactive,inactive,inactive,inactive,–,–,inactive,inactive,inactive,inactive,inactive,inactive,inactive,–,inactive,inactive
O=[N+]([O-])c1ccc(Cl)cc1,inactive,inactive,inactive,–,inactive,inactive,inactive,inactive,inactive,–,inactive,inactive,inactive,inactive,inactive,inactive,inactive,–,inactive,–
Cc1ccc(O)c(C)c1,inactive,inactive,inactive,–,inactive,inactive,inactive,inactive,inactive,inactive,inactive,inactive,inactive,inactive,inactive,inactive,inactive,inactive,inactive,–
Nc1nc(N)nc(NC2CC2)n1,inactive,inactive,–,–,inactive,inactive,inactive,inactive,inactive,–,inactive,inactive,inactive,inactive,inactive,inactive,inactive,inactive,inactive,inactive
